The panel holds about 79,000 compounds, 15% with a hit somewhere; the sample as a whole holds those more often. A number with no mark means an inactive call. Active and inactive are the calls of the source. Rule as the data show it: active = growth inhibition above about 70%; inactive = the rest.
How the values were obtained:
[1] = NCI Yeast Anticancer Drug Screen. Data for the rad50 strain (AID 155);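 also: 0% = growth of vehicle-only cultures of the same strain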; details: S. cerevisiae rad50 strain growth inhibition, active compounds read high
Method in brief: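 Growth of the mutant yeast was measured after compound exposure and referenced to vehicle-treated cultures.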

[2] = NCI Yeast Anticancer Drug Screen. Data for the mec2-1 strain (AID 157); details: S. cerevisiae mec2-1 strain, active compounds read high
Method in brief: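 Readout is yeast growth inhibition, normalised to vehicle-treated controls, in the mec2-1 strain exposed to compound.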

[3] = NCI Yeast Anticancer Drug Screen. Data for the sgs1 mgt1 strain (AID 161);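 also: 0% = growth of cultures given vehicle only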; details: S. cerevisiae sgs1 mgt1 strain, active compounds read high
Method in brief: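 Compounds are added to genetically altered yeast, and growth is compared with cultures given vehicle alone to give percent inhibition.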

[4] = NCI Yeast Anticancer Drug Screen. Data for the cln2 rad14 strain (AID 165);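 also: 0% = growth equal to vehicle treated cultures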; details: S. cerevisiae cln2 rad14 strain, active compounds read high
Method in brief: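 Relative to vehicle controls, growth inhibition of compound-treated cln2 rad14 yeast was recorded.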

[5] = NCI Yeast Anticancer Drug Screen. Data for the bub3 strain (AID 167); details: S. cerevisiae bub3 mutant strain, active compounds read high
Method in brief: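 Whole-cell yeast assay. The mutant strain was incubated with compounds, and growth inhibition was determined by comparison with vehicle-treated cells.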

[6] = NCI Yeast Anticancer Drug Screen. Data for the mlh1 rad18 strain (AID 175); details: S. cerevisiae mlh1 rad18 strain growth inhibition, active compounds read high
Method in brief: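 Test agents were incubated with a yeast strain of defined genotype (DNA damage repair defect). Inhibition of growth was derived by comparison with vehicle-exposed cultures.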

[7] = at 5.0 µM (retest, dose inferred, filed as 0.5)
[8] = at 50.0 µM (retest, dose inferred, filed as 5.0)

Compound	growth inhibition [1, 7] [%]	growth inhibition [1, 8]	growth inhibition ([1]; at 50.0 µM)	growth inhibition [2, 7] [%]	growth inhibition [2, 8]	growth inhibition ([2]; at 50.0 µM)	growth inhibition [3, 7] [%]	growth inhibition [3, 8]	growth inhibition ([3]; at 50.0 µM)	growth inhibition [4, 7] [%]	growth inhibition [4, 8]	growth inhibition ([4]; at 50.0 µM)	growth inhibition [5, 7] [%]	growth inhibition [5, 8]	growth inhibition ([5]; at 50.0 µM)	growth inhibition [6, 7] [%]	growth inhibition [6, 8]	growth inhibition ([6]; at 50.0 µM)
Cc1[nH]c2ccccc2c1C(c1ccccc1)c1c(C)[nH]c2ccccc12	2	92% (active)	71.6% (active)	1	98% (active)	83% (active)	10	97% (active)	87.2% (active)	0	97% (active)	81% (active)	-1	97% (active)	83.5% (active)	20	97% (active)	94.7% (active)
CC(C(O)c1ccccc1)[N+](=O)[O-] (configuration not stated)	67	96% (active)	97% (active)	8	41%	29.2%	6	53%	55.1%	3	63%	28.1%	1	78% (active)	39.6%	7	74% (active)	38.5%
C#CC(NCCC(C)CC(C)(C)C)C(C)C (configuration not stated)	-4	-62%	83.3% (active)	2	-31%	36.2%	-3	-22%	87.7% (active)	-2	-14%	21.4%	-14	-68%	29.6%	-3	-43%	65.2%
Nc1ccc(Sc2c3ccccc3nc3ccccc23)cc1	19	59%	80.8% (active)	16	34%	63.3%	22	98% (active)	87.2% (active)	19	96% (active)	71.8% (active)	24	98% (active)	85% (active)	18	48%	60.1%

— PubChem BioAssay (NCI)
